Source: the supplement of paper PMC6555819

What was measured:
Experiment in all cases: PBM binding z-score (relative to random genomic background probes); higher = stronger binding; sequences stand for … in GC…GCGATTGACAGCGTAGAATGAAGG
[1] = system: FXR:RXRa (NR concentration 270 nM, RXRa partner concentration 90 nM)
Outline: (§1)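 The probes on custom Agilent 4×180K protein-binding microarrays were double-stranded, with 34-nt variable regions bearing direct-repeat seeds, single-nucleotide variants, half-site ablations and random human genomic background sequences. Incubation lasted 1 h with ligand-free nuclear receptor dimers in PBS pH 7.4, 2% milk, 0.02% Triton X-100, 1 mM DTT, 0.2 mg/mL BSA and 0.4 mg/ml salmon testes DNA. Antibodies against each partner (one per run) detected bound dimers, and fluorescence scans were regression-normalized. Binding z-scores take the random background probes as reference.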

[2] = system: LXRa:RXRa (NR concentration 270 nM, RXRa partner concentration 90 nM)
Outline: as §1

[3] = system: LXRa homodimer (NR concentration 270 nM)
Outline: as §1

[4] = system: LXRb:RXRa (NR concentration 270 nM, RXRa partner concentration 90 nM)
Outline: as §1

[5] = system: LXRb homodimer (NR concentration 270 nM)
Outline: as §1

[6] = system: PPARa:RXRa (NR concentration 270 nM, RXRa partner concentration 90 nM)
Outline: as §1

[7] = system: PPARg:RXRa (NR concentration 180 nM, RXRa partner concentration 90 nM)
Outline: as §1

[8] = system: PPARg:RXRa 270nM:90nM, anti-RXR (NR concentration 270 nM, RXRa partner concentration 90 nM)
Outline: as §1

[9] = system: PPARg:RXRa 30nM:10nM, anti-RXR (NR concentration 30 nM, RXRa partner concentration 10 nM)
Outline: as §1

[10] = system: PPARg:RXRa 90nM:30nM, anti-RXR (NR concentration 90 nM, RXRa partner concentration 30 nM)
Outline: as §1

[11] = system: PPARg:RXRa DBDmut IVT, anti-RXR (DBD mutation: RXRa K156A/R161A, NR concentration 270 nM, RXRa partner concentration 90 nM)
Outline: as §1

[12] = system: PPARg:RXRa IVT, anti-PPARg (NR concentration 270 nM, RXRa partner concentration 90 nM)
Outline: as §1

[13] = system: PPARg DBDmut:RXRa IVT, anti-PPARg (DBD mutation: PPARg1 K132A/R137A, NR concentration 270 nM, RXRa partner concentration 90 nM)
Outline: as §1

[14] = system: PPARg DBDmut IVT, anti-PPARg (DBD mutation: PPARg1 K132A/R137A, NR concentration 270 nM)
Outline: as §1

[15] = system: PPARg homodimer (NR concentration 180 nM)
Outline: as §1

[16] = system: PXR:RXRa (NR concentration 270 nM, RXRa partner concentration 90 nM)
Outline: as §1

[17] = system: PXR homodimer (NR concentration 270 nM)
Outline: as §1

[18] = system: RARa:RXR (NR concentration 270 nM, RXRa partner concentration 90 nM)
Outline: as §1

[19] = system: RARa homodimer (NR concentration 270 nM)
Outline: as §1

[20] = system: RARb:RXRa (NR concentration 270 nM, RXRa partner concentration 90 nM)
Outline: as §1

Sequence	PBM binding z-score [1]	PBM binding z-score [2]	PBM binding z-score [3]	PBM binding z-score [4]	PBM binding z-score [5]	PBM binding z-score [6]	PBM binding z-score [7]	PBM binding z-score [8]	PBM binding z-score [9]	PBM binding z-score [10]	PBM binding z-score [11]	PBM binding z-score [12]	PBM binding z-score [13]	PBM binding z-score [14]	PBM binding z-score [15]	PBM binding z-score [16]	PBM binding z-score [17]	PBM binding z-score [18]	PBM binding z-score [19]	PBM binding z-score [20]
TTACCAAGGTGAAGGTCGTTGTTCCCTCTGTAGA	1.41	1.32	0.195	1.41	-0.491	2.58	2.54	4.08	2.07	3.78	2.23	3.49	-0.665	-0.042	0.635	1.47	0.134	1.76	-0.318	2.4
CCAGACAGGTGAAAGGAAACTCAGTCTGGTACGC	-0.00156	-0.109	-0.46	-0.0929	-0.489	0.52	0.81	1	-0.0154	0.657	1.07	0.474	-0.232	-0.58	0.283	-0.274	-0.261	0.0734	-0.148	0.522
CCTAGCGGGCCAGGGTCACTCAAGCATTTCGCTT	2.02	1.7	-0.501	1.75	-1.09	3.22	0.585	1.45	-0.704	0.334	-0.418	0.39	-1.58	-1.58	0.563	2.61	-0.612	3.38	-0.206	2.53
GGAACGAGGGCAAGTTGATAGCGGAGTTTGATGG	0.772	0.00493	-0.352	0.246	-0.525	1.7	0.963	1.16	0.00794	0.229	3.78	2.64	-0.0734	-0.677	0.26	0.392	0.189	0.406	-0.36	2.53
CGTCCAAGGTCAGAGAGGTCAGTCAATGCCGAGT	6.08	5.49	3.45	4.65	0.441	4.81	3.37	4.63	1.03	2.63	2.82	3.35	-0.282	-0.369	4.06	6.13	12.6	5.82	1.78	5.12
TCTTGTAGATCAAGGAGGTTAAGAAAGCCTGAGT	0.502	0.513	-0.308	0.459	-0.443	1.27	-0.429	1.44	2.7	1.77	1.66	0.772	0.58	0.0101	0.474	0.734	0.408	0.789	-0.0638	0.468
TCGAGTAGGTTACCAATAGGGCATTCAGCTTTCT	0.215	2.16	-0.0808	0.671	-1.16	1.36	0.697	1.32	1.08	1.1	3.28	2.9	-0.0313	0.193	-0.151	0.391	-0.656	0.441	-0.367	1.08
TCAGACAGGTGAAGGTAACTCATGTACGCAGTCG	0.849	1.03	-0.116	0.964	-0.0252	1.26	0.954	2.14	4.07	2.81	2.93	1.04	0.0578	0.317	0.397	0.672	0.214	0.117	0.348	1.04
CGTCCAAGGTTAAAGGTCAGTGAAGAGATGACGG	6.23	5.21	1.72	4.9	0.226	6.28	8.06	7.36	6.31	8.12	1.93	4.19	0.18	0.148	3.37	5.79	0.975	7.42	1.36	5.01
TCTTGTAGATCAAGCAGGTTAGGAAAGCCTGAGT	-0.176	0.11	-0.571	-0.145	-0.701	0.251	-0.615	1	2.29	1.62	1.57	0.595	0.172	-0.0543	-0.235	-0.00169	0.0817	0.204	-0.0735	-0.0169
ATATGTAGGATACATCCGGGTCATTCAGGCTATG	1.21	1.31	0.653	1.61	0.399	2.9	2.14	1.77	0.797	1.28	3.21	3.86	1.63	1.37	1.25	2.39	1.38	2.42	0.161	1.2
CAAACTAGGTCAGGGTCAAAGTCGGTTTGTGCCA	5.97	4.32	1.32	4.16	0.645	6.05	9	7.43	5.39	7.73	8.32	8.36	4.34	3.17	4.2	4.81	1.33	5.35	1.42	4.47
AGAACGAGGGTAATGAGTTGATAGCACGGGTGGC	-0.398	-0.272	-0.536	-0.672	-0.615	0.387	1.08	0.119	0.202	0.182	1.74	1.31	-0.702	-0.588	-0.465	0.134	1.17	-0.279	-0.76	0.509
TCTTGTAGATCAAGCAGGTTTAGAAAGCCTGAGT	0.0311	0.0459	-0.387	-0.134	-0.464	0.137	-0.639	0.91	2.24	1.35	1.37	0.0829	-0.44	0.305	-0.478	0.273	-0.0713	-0.152	-0.252	-0.191
ACTAGTTGGTCAGCTTAGGTCACACACAATTCGG	1.75	1.6	1.42	1.82	0.877	1.97	1.07	1.05	0.166	0.931	1.43	1.87	0.8	0.659	1.88	2.67	0.251	2.57	1.13	2.65
CGTCCAAGGTCAATGCTAGGTAAGTGAAAGCATT	5.28	4.48	0.161	3.61	0.552	5.13	3.69	4.15	0.806	2.86	2.99	3.27	0.401	-0.137	1.55	3.28	0.34	3.5	0.168	4.88
AGAATGTGGTTATACGTAGATCAGGGAAGAAAGT	0.107	0.271	0.177	0.318	-0.0614	0.259	0.647	0.356	0.568	0.428	-0.104	0.38	1.04	0.755	0.355	0.214	0.82	0.282	0.734	0.0601
TTACCAAGGTGAGCTGAGGTCGTTGACCCAACTC	2.54	2.48	-0.484	1.43	-0.784	2.06	0.441	0.96	-0.036	0.348	0.928	2.03	0.277	-0.41	0.266	5.01	0.193	2.57	-0.539	1.91
TCTGGGAGGACACGAAAGGTCAGAGCTCGACATC	3.35	4.18	3.31	3.11	0.345	3.51	1.49	2.81	1.88	2.34	1.27	1.89	0.0227	-0.425	2.76	4.23	0.802	4.77	1.17	4.34
CCAGACAGGTGAAAGGTAACTCGGTCTGGTACGC	0.495	0.577	-0.368	0.702	-0.561	3.46	5.96	5.52	4.56	6.21	2.3	2.9	-0.38	-1.24	0.981	0.75	-0.111	1.77	0.392	1.2
CCTACTGGGCCCAAAAGGTCATTGATGCCGATAA	4.23	4.84	3.68	4.62	0.521	4.61	1.78	3.47	0.593	2.69	0.117	1.66	-0.622	-1.17	2.86	4.97	1.92	5.31	1.46	3.93
TTGCCTAGGTCAGATCGGGCCAGTATACGCTATA	2.67	1.04	-0.621	0.692	-0.831	1.51	0.532	0.852	-0.179	0.0126	0.589	1.07	-1.83	-1.18	0.162	1.47	-0.653	1.46	-0.953	3.07
TCAAATAGGTAAAAGGTGAAAGTCGGTGTGGTAA	2.23	1.93	0.419	2.06	-0.106	5.45	8.26	8.33	8.45	9.13	4.66	4.53	0.779	0.749	2.29	1.91	0.411	3.31	1.82	2.27
TCTCGGAGGAAACGAAGGTCAGAGCTTTCCAGAG	0.418	0.556	-0.0873	1.02	-1.15	1.72	-0.151	1.19	1.74	1.39	0.867	-0.0763	-1.61	-1.24	0.766	0.848	-0.378	1.7	-0.763	2.03
CCTACTGGGCCGCGAAAGGTCATTGATTCAGTGA	3.37	4.49	3.63	3.85	0.0149	4.35	1.94	3.69	0.701	2.76	2.81	3.04	-1.14	-0.345	3.03	5.13	1.47	5.27	0.0232	3.81
ATATGTAGGTTAAGGGTCTTTCAGGTTGGTTCGC	1.3	1.7	0.812	1.77	0.832	4.62	8.46	8.05	6.71	8.67	7.78	7.16	1.06	1.67	2.46	1.45	1.1	1.64	1.86	1.55
